From PubChem BioAssay (Tox21)
Results filed as inconclusive are left out. Where a call stands in place of a potency, no number is given. Active and inactive are the calls of the source. Calls come from the whole dose curve; as a rule, active = well fitted cell-killing curve with a large enough effect in the repeat runs; inconclusive = weak or mixed curves, or effect the other way; inactive = flat fitted curve, though single readings scatter.

Assay: Nuclear factor erythroid 2-related factor 2/antioxidant responsive element (Nrf2/ARE) small molecule agonists: qHTS cell viability counter screen in human keratinocytes (AID 1919968); note: nearly all actives have a fitted effect of over 55% in size
In short: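 KeratinoSens HaCaT cells, 1,500/well, preincubated 5 h, then exposed to compounds in DMSO for 23 h at 37 C/5% CO2. Viability read as CellTiter-Fluor fluorescence after 1 h, in the same wells as the ARE-luciferase read.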

## CC(=O)[O-].CC(=O)[O-].O.O.O.[Pb+2]
  Potency: inactive

## CC(CC(C#N)(c1ccccc1)c1ccccc1)N(C)C (configuration not stated)
  Potency: inactive
